Counter-ions that a name gives are not always drawn. ± gives the standard deviation of the averaged measurements.
How the values were obtained:
Assay in all cases: growth (OD600 after 10 h); higher = more growth (less inhibition)
[1] = test system: E. coli TESEC Alr+ wild-type control; conditions: compound 0.1 mM; raw OD600 reference: median of DMSO wells 0.241, cell-free background 0.041
Description: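 TESEC Mtb Alr E. coli, or the Alr+ wild-type control, in 384-well plates with Prestwick library compounds at 0.1 mM and 1% DMSO, across arabinose induction levels of 1E3 to 1E7 nM. Growth is read as OD600 after 10 h at 37 °C in triplicate biological replicates.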

E. coli TESEC Mtb Asd = conditions: compound 0.1 mM
Description: (§1)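 TESEC E. coli strains in which the native enzyme is deleted and replaced by arabinose-inducible Mtb Asd, DapB, CysH or TrpD, each grown in its selective medium. Strains were screened against the Prestwick library at 0.1 mM and 1% DMSO in 384-well format at low and high arabinose induction. Growth is read as OD600 after 10 h in triplicate.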

E. coli TESEC Mtb DapB = conditions: compound 0.1 mM
Description: as §1

E. coli TESEC Mtb Alr = conditions: compound 0.1 mM
Description: (§2)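 TESEC Mtb Alr E. coli (ΔaraC ΔtolC ΔentC Δalr ΔdadX, arabinose-inducible Mtb Alr) or the Alr+ wild-type control strain, grown in defined M9-fructose medium without D-alanine in 96-well plates with Prestwick library compounds at 0.1 mM and 1% DMSO. Low Alr induction is 0.1 µM arabinose and high induction is 10 mM arabinose.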

[2] = test system: E. coli TESEC Alr+ wild-type control; conditions: compound 0.1 mM; raw OD600 reference: median of DMSO wells 0.49, cell-free background 0.052
Description: as §2

[3] = arabinose induction (level): High, raw OD600 reference: median of DMSO wells 0.331, cell-free background 0.041
[4] = arabinose induction (level): Low, raw OD600 reference: median of DMSO wells 0.417, cell-free background 0.041
[5] = arabinose induction (level): High, raw OD600 reference: median of DMSO wells […], cell-free background 0.041
[6] = arabinose induction (level): Low, raw OD600 reference: median of DMSO wells 0.227, cell-free background 0.041
[7] = arabinose 100 nM, raw OD600 reference: median of DMSO wells 0.413, cell-free background 0.052
[8] = arabinose 10000000 nM, raw OD600 reference: median of DMSO wells […], cell-free background 0.052

SMILES	growth [1]	growth (E. coli TESEC Mtb Asd; [3])	growth (E. coli TESEC Mtb Asd; [4])	growth (E. coli TESEC Mtb DapB; [5])	growth (E. coli TESEC Mtb DapB; [6])	growth (E. coli TESEC Mtb Alr; [7])	growth (E. coli TESEC Mtb Alr; [8])	growth [2]
NCCNCCNCCNCCN [Tetraethylenepentamine pentahydrochloride]	0.273 ± 0.0096	0.337 ± 0.074	0.441 ± 0.0047	0.196 ± 0.003	0.22 ± 0.015	0.414 ± 0.0053	0.303 ± 0.01	–
CC(C)(C)NC[C@@H](O)COc1cccc2c1CCCC2=O [(+) -Levobunolol hydrochloride]	0.226 ± 0.012	0.459 ± 0.021	0.467 ± 0.022	0.205 ± 0.021	0.224 ± 0.017	0.412 ± 0.012	0.339 ± 0.013	–
CC(C)(C#N)c1cc(Cn2cncn2)cc(C(C)(C)C#N)c1 [Anastrozole]	0.222 ± 0.0057	0.339 ± 0.033	0.384 ± 0.038	0.194 ± 0.011	0.214 ± 0.028	0.409 ± 0.0048	0.321 ± 0.016	–
CC=C(C)C(=O)OC1C(OC(C)=O)C2(CO)C(O)CC3(C)C(=CCC4C5(C)CCC(OC6OC(C(=O)O)C(OC7OC(CO)C(O)C(O)C7O)C(O)C6OC6OC(CO)C(O)C(O)C6O)C(C)(CO)C5CCC43C)C2CC1(C)C (stereo not drawn) [Beta-Escin]	0.289 ± 0.0075	0.271 ± 0.026	0.342 ± 0.048	–	–	0.438 ± 0.018	0.392 ± 0.011	0.438 ± 0.02
CC[C@H](C)C(=O)O[C@H]1CCC=C2C=C[C@H](C)[C@H](CC[C@@H]3C[C@@H](O)CC(=O)O3)[C@H]21 [Mevastatin]	0.15 ± 0.0081	0.135 ± 0.036	0.148 ± 0.012	0.171 ± 0.054	0.134 ± 0.0085	0.406 ± 0.021	0.214 ± 0.028	–
N#Cc1ccc(C(c2ccc(C#N)cc2)n2cncn2)cc1 [Letrozole]	0.2404 ± 0.0017	0.243 ± 0.06	0.356 ± 0.086	–	–	0.394 ± 0.016	0.309 ± 0.016	0.502 ± 0.046
CC[C@H]1OC(=O)[C@H](C)[C@@H](O[C@H]2C[C@@](C)(OC)[C@@H](O)[C@H](C)O2)[C@H](C)[C@@H](O[C@@H]2O[C@H](C)C[C@H](N(C)C)[C@H]2O)[C@](C)(O)C[C@@H](C)[C@@H]2N[C@@H](COCCOC)O[C@H]([C@H]2C)[C@]1(C)O [Dirithromycin]	0.0424 ± 0.0002	0.057 ± 0.0029	0.054 ± 0.0053	–	–	0.0635 ± 0.0042	0.0507 ± 0.00036	–
CC(=O)OCC(=O)[C@@]12N=C(C)O[C@@H]1C[C@H]1[C@@H]3CCC4=CC(=O)C=C[C@]4(C)[C@H]3[C@@H](O)C[C@@]12C [Deflazacort]	0.151 ± 0.011	0.323 ± 0.083	0.396 ± 0.032	–	–	0.394 ± 0.0082	0.347 ± 0.0046	0.48 ± 0.068
O=c1[nH]c(=O)n([C@H]2C[C@H](O)[C@@H](CO)O2)cc1I [Idoxuridine]	0.2463 ± 0.002	0.257 ± 0.057	0.276 ± 0.032	–	–	0.369 ± 0.032	0.376 ± 0.021	–
CN(C)CCOC1=Cc2ccccc2Sc2ccc(Cl)cc21 [Zotepine]	0.179 ± 0.011	0.168 ± 0.0075	0.127 ± 0.018	–	–	0.41 ± 0.0042	0.0544 ± 0.0015	–
C[C@]12CC[C@@H]3c4ccc(O)cc4CC[C@H]3[C@@H]1CC[C@@H]2O [Estradiol-17 beta]	0.125 ± 0.012	0.199 ± 0.0073	0.22 ± 0.0098	0.196 ± 0.0064	0.204 ± 0.012	0.399 ± 0.012	0.218 ± 0.0046	–
N#CC(c1ccc(Cl)cc1)c1c(Cl)cc(-n2ncc(=O)[nH]c2=O)cc1Cl (stereo unspecified) [Diclazuril]	0.0414 ± 0.00047	0.048 ± 0.0019	0.0482 ± 0.002	–	–	0.0632 ± 0.00095	0.0529 ± 0.00089	–
Clc1cccc(Cl)c1NC1=NCCN1 [Clonidine hydrochloride]	0.245 ± 0.01	0.377 ± 0.03	0.422 ± 0.016	–	–	0.407 ± 0.013	0.375 ± 0.017	0.462 ± 0.014
CCOC(=O)/C=C(C)/C=C/C=C(C)/C=C/c1c(C)cc(OC)c(C)c1C [Etretinate]	0.242 ± 0.0089	0.257 ± 0.042	0.341 ± 0.025	0.1575 ± 0.0014	0.186 ± 0.0064	0.41 ± 0.0092	0.344 ± 0.014	–
CN1CCCN=C1/C=C/c1cccs1 [Pyrantel tartrate]	0.235 ± 0.0042	0.347 ± 0.032	0.416 ± 0.039	0.197 ± 0.0092	0.249 ± 0.046	0.409 ± 0.0096	0.3434 ± 0.0026	–
CC(=O)[C@H]1CC[C@H]2[C@@H]3C[C@H](C)C4=CC(=O)CC[C@]4(C)[C@H]3[C@@H](O)C[C@]12C [Medrysone]	0.122 ± 0.0039	0.217 ± 0.02	0.385 ± 0.041	0.179 ± 0.018	0.18 ± 0.0064	0.399 ± 0.0044	0.213 ± 0.018	–
C[C@]12CC[C@@H]3c4ccc(O)cc4CC[C@H]3[C@@H]1C[C@@H](O)[C@@H]2O [Estriol]	0.152 ± 0.0072	0.221 ± 0.043	0.264 ± 0.034	–	–	0.432 ± 0.0087	0.258 ± 0.013	0.474 ± 0.021
CCC(=O)O[C@@H](O[P@](=O)(CCCCc1ccccc1)CC(=O)N1C[C@H](C2CCCCC2)C[C@H]1C(=O)O)C(C)C [Fosinopril]	0.221 ± 0.007	0.185 ± 0.013	0.351 ± 0.065	0.165 ± 0.0076	0.226 ± 0.017	0.334 ± 0.044	0.0696 ± 0.00091	–
Nc1nc(=O)c2nc(CNc3ccc(C(=O)N[C@@H](CCC(=O)O)C(=O)O)cc3)cnc2[nH]1 [Folic acid]	0.25 ± 0.0064	0.219 ± 0.037	0.318 ± 0.021	0.211 ± 0.019	0.239 ± 0.013	0.407 ± 0.011	0.34 ± 0.02	–
Cc1c(-c2ccccc2)oc2c(C(=O)OCCN3CCCCC3)cccc2c1=O [Flavoxate hydrochloride]	0.139 ± 0.0069	0.217 ± 0.06	0.381 ± 0.04	–	–	0.398 ± 0.015	0.262 ± 0.019	0.414 ± 0.023
